Assay outcomes deposited in PubChem BioAssay by National Center for Advancing Translational Sciences (NCATS).
AMA1 RON2 block: disrupts binding of P. falciparum AMA1 to RON2 | AlphaScreen AMA1-biotinylated RON2 peptide binding | 0.2% of 360,000 active | Potency, µM (top dose mostly 58.2 µM), for inactives: at the highest dose activity change, negative = inhibition, actives largely listed as inhibitors;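 also: potency is read from the fitted curve at half-maximal effect; 0% = vehicle wells and -100% = peptide control; nearly all actives have a fitted effect of over 45% in size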
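AMA1 (3D7) with his tag at 25 nM final met compounds first, then biotinylated RON2 peptide at 25 nM; detection used donor plus acceptor beads, 10 µg/mL apiece, read by AlphaScreen after 30 min at room temperature.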
HCV inhibitor: inhibitors of hepatitis C virus infection. Potency, µM (series often up to 41.8 µM), for the others: at the top dose activity change, negative = inhibition, actives largely listed as inhibitors. 3.4% of 340,000 active. AID 651820. Huh7.5.1 HCVcc-Cre infection, luciferase reporter, 44 h; also: potency is read from the fitted curve at half-maximal effect; % is scaled to controls: 0 for no effect and ±100 for the full control effect
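A cell-based infection assay in which seeded cells (1,000 per well) receive test compound after 4 h, are inoculated with HCVcc-Cre at approximately 0.5 moi, and are incubated 44 h before luminescence detection.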
CHX counter: counter-screen for Shiga toxin inhibitors: cycloheximide protein synthesis inhibition | cell reporter, cycloheximide protein synthesis inhibition counterscreen | max response, % | 12% of 300,000 active; in the data active = max response mostly above about 13%, no sharp cut-off; inactive = mostly below about 14%; also: read at 38.3 µM for the half of the compounds with a filed dose; 0% is about no effect
Shiga inhibitor: Shiga toxin inhibition; Vero cells, Shiga toxin protein synthesis inhibition reporter; inhibition, % at 38.7 µM; 9.2% of 290,000 active; AID 2315; in the data active = inhibition mostly above about 28%, no sharp cut-off; inactive = mostly below about 43%; also: 0% is about no effect
Pf growth 96h: inhibits malaria parasite growth, 96 h; P. falciparum luciferase reporter growth, 96 h; Potency, µM (series often up to 28.7 µM), without a hit: at the top dose activity change, negative = inhibition, actives largely listed as inhibitors; 6.9% of 320,000 active; AID 504834; also: potency is read from the fitted curve at half-maximal effect; % is scaled to controls: 0 for no effect and ±100 for the full control effect
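Delayed-death screen, second-generation endpoint: infected erythrocytes, 2% hematocrit, 0.05% parasitemia final; 96 hours at 37 C, 5% CO2; luciferase detection reagent; luminescence decrease equals reduced growth.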
Pf growth 48h: P. falciparum growth inhibition at 48 hours (one generation); P. falciparum luciferase growth in erythrocytes, 48 h; Potency, µM (titrated, usually from 28.7 µM), for inactives: at the top dose activity change, negative = inhibition, most hits filed as inhibitors; 5.9% of 310,000 active; AID 504832; also: potency is read from the fitted curve at half-maximal effect; % is scaled to controls: 0 for no effect and ±100 for the full control effect
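Here the parasites carry a stable luciferase gene and grow inside erythrocytes in Albumax-based RPMI medium with compound for one erythrocytic cycle. Activity is scored as loss of luminescent signal.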
Starred values were filed as active, the others as inactive; ? = inconclusive; . = not tested or not shown; [ ] = dose if it differs, or a comment. Rows were chosen to be rich in hits. Some 21% of all compounds tested hit in one or more screens of this group. Unless noted, calls follow the shape of the dose curve; as a rule, active = well fitted curve in the direction sought with a large enough effect; inconclusive = small, poorly fitted or top-dose-only effect, or another doubt; inactive = no such curve, though single readings can be large; an effect the other way counts as inactive or inconclusive.

SMILES	AMA1 RON2 block	HCV inhibitor	CHX counter	Shiga inhibitor	Pf growth 96h	Pf growth 48h
Cc1ccccc1CCNC(=O)c1ccc(Cl)c(S(=O)(=O)N2CC(C)OC(C)C2)c1 (stereo not given)	-3%[11.6 µM]	7.9µM*	.	.	13µM*	13µM*
COc1cccc(C(=O)/C=C/c2ccc(SC)cc2)c1	-2%	-12%	49*	80*	-29%	-2%
O=C(NCc1ccco1)c1cccc(F)c1	10%	16%	2	-3	?	7%
COc1ccc(CCNC(=O)C2CC(c3cccc([N+](=O)[O-])c3)=NO2)cc1 (stereo not given)	-7%	-15%	47*	160*	-12%	25%
COc1cccc(C2=NOC(C(=O)N3CCc4ccccc4C3)C2)c1 (stereo not given)	-1%	-3%	12*	26*	?	7%
O=C(CCS(=O)(=O)c1ccc(Cl)cc1)Nc1ccc(F)cc1	6%	14%	9	-9	10µM*	-3%
COC(=O)c1ccc(OCC(=O)c2ccc(O)cc2O)cc1	22%	3%	11	54	-25%	221%
N#Cc1ccc(CN(Nc2ccccc2)c2ccccc2)cc1	-2%	.	.	.	.	.
COCCNC(=O)c1nn2c(C(F)(F)F)cc(-c3ccccc3)nc2c1Cl	12%	-5%	-4	23	5%	81%
Cc1cccn2cc(-c3cc4ccccc4oc3=O)nc12	24%	8%	53*	111*	?	264%
COc1ccccc1N1Cc2ccccc2C1	-13%	-20%	21*	4	?	13µM*
CC(C)C[C@H]1CNC(=S)N1C[C@H]1CCCN1C[C@H](Cc1ccc(O)cc1)N1C[C@H](Cc2ccccc2)N(CC2CCCCCC2)C1=S	9%	.	.	.	.	.
COCCNC(=S)N(CCc1c(C)[nH]c2ccc(F)cc12)Cc1cccs1	?	?	5	-6	0%	?
Cc1sc2nc(C(C)Nc3ccccc3N3CCOCC3)[nH]c(=O)c2c1C (stereo not given)	-17%	?	-4	18	6.6µM*	9.3µM*
COc1ccc(NC(=O)c2cc(C3CCCCN3S(=O)(=O)c3ccccc3)on2)c(C)c1 (stereo not given)	-9%	.	.	.	.	.
COc1ccc(-c2[nH]nc3oc(=O)cc(C)c23)cc1	-13%	-4%	10	-1	8.3µM*	-15%
CC(C)n1[nH]c2ccccc2c1=O	-4%	.	.	.	.	.
CC(C)(C)c1nn(-c2ccccc2)c2[nH]c(=O)c(CNc3ccc4c(c3)OCCO4)cc12	-16%	?	16*	30	?	.
Cc1ccccc1-c1nc(-c2ccccn2)no1	19%	5%	-1	5	?	182%
Cc1cc2nc(-c3cccnc3SCC(=O)NC3CC3)[nH]c2cc1C	.	.	23*	52*	88%	157%
CC(C)NCC(O)c1ccc(C2CCCC2)cc1 (stereo not given)	-1%	?	-2	-4	?	?
COc1cc2c(cc1OC)C(O)C(O)(CO)C(C(=O)O)C2c1cc(OC)c(OC)c(OC)c1 (stereo not given)	-3%	12%	.	.	.	.
Cc1ccccc1C(=O)Nc1ccc(N2CCN(C)CC2)nc1	-3%	-1%	22*	52	106%	63%
CCCCNC(=O)C1CC(c2cccc(F)c2)=NO1 (stereo not given)	-11%	0%	33*	58*	67%	55%
COC(=O)C1=C(C)NC2=C(C(=O)CC(C)(C)C2)C1c1cn(Cc2ccc(Br)cc2)nc1-c1ccccc1 (stereo not given)	18%	?	2	-2	?	13µM*
SMILES	AMA1 RON2 block	HCV inhibitor	CHX counter	Shiga inhibitor	Pf growth 96h	Pf growth 48h
S=c1c2c(nc3nc[nH]n13)CCC2	100%	2%	-1	-5	1.7µM*	2.1µM*
Cc1ccc(S(=O)(=O)N(C)C)cc1NC(=O)COC(=O)CNC(=O)c1cccs1	0%	1%	.	.	70%	?
COc1ccc(CNc2ccc(C)c(C)c2)c(OC)c1OC	?	?	24*	33	11%	?
CSc1ccc(/C=N/Nc2nc(C)cc(C)n2)cc1	60%	3%	42*	33*	54%	-1%
O=C(CCS(=O)(=O)c1ccccc1)Nc1ccc(Cl)cn1	5%	0%	24*	61*	7%	27%
CCCNC(=O)c1cc(C2CCCCN2S(=O)(=O)Cc2cccc(C(F)(F)F)c2)on1 (stereo not given)	-1%	.	.	.	.	.
COc1cccc(OC)c1/C=C/C(=O)NC1CCCCC1	-3%	3%	1	1	?	16%
CCN(CC)c1ccc(CNc2ccc(Br)cn2)cc1	-17%	3%	33*	88*	?	18%
Cn1cc(Cl)c(C(=O)Nc2nc3ccccc3s2)n1	-6%	18%	42*	71*	270%	230%
COc1ccccc1C(CNc1ncccc1[N+](=O)[O-])N(C)C (stereo not given)	-1%	7%	6	-6	10%	-27%
O=C(Nc1c(F)cc(F)cc1F)c1cccn(Cc2ccccc2)c1=O	13%	-22%	24	33	-15%	29%
CN1CCc2ccc(NC(=O)c3ccc(C(F)(F)F)cc3)cc2C1	-7%	?	14*	25*	-35%	?
O[C@H]1CN(CC2CCCCC2)[C@@H](c2ccc(Cl)cc2)C[C@@H]1n1cc(-c2ccc(F)cc2)nn1	-6%	.	.	.	.	.
COc1ccc(C(=O)Nc2ccc(Cl)cn2)cc1Cl	-5%	?	50*	79*	96%	84%
COc1ccc(/C(N)=N/OC(=O)c2ccc(OC)c([N+](=O)[O-])c2)cc1OC	0%	35µM*	-3	3	32%[5.75 µM]	?
Cc1ccc2nc(/C=C/c3cccc(F)c3)ccc2c1	45%	?	65*	90*	287%	254%
Cc1ccc(OCC(=O)OCC(=O)NC2CCS(=O)(=O)C2)cc1C (stereo not given)	-2%	.	.	.	.	.
CC(NC(=O)COc1ccccc1)C(=O)NCc1ccccc1Cl (stereo not given)	-2%	2%	.	.	.	.
COc1ccc(OC)c(/C=C/C(=O)OCC(=O)N2CCN(S(=O)(=O)c3ccc(C)cc3C)CC2)c1	-12%	?	.	.	12%	19%
CC(C)NC(=O)CCN1C(=O)c2ccccc2Sc2ncccc21	-9%	5%	-3	-4	6.6µM*	12%
CCC(C)n1c(S(=O)(=O)O)nc2ccccc21 (stereo not given)	-11%	19%	1	-6	-10%	.
Cc1ccc(S(=O)(=O)NC(CC(C)C)C(=O)NCCCn2nc(C)cc2C)cc1 (stereo not given)	11%	7%	.	.	?	?
COc1ccc(OC)c(CC(=O)O)c1	3%	12%	-1	34	-20%	?
O=C(Nc1cccnc1)c1ccc(Cl)c(S(=O)(=O)N2CCCC2)c1	-3%	?	11	14	24%	?
C(=N/Nc1nccs1)/c1cccnc1	10%	7%	-2	22	?	?
CN(C(=O)c1ccc(NC(=O)Cc2ccc(NC(=O)C3CCN(C(=O)C4CCC4)CC3)cc2)cc1)C1CC1	-30%	-6%	.	.	9.3µM*	?
Cc1ccc(NC(=S)N(C)C)cc1C	9%	-9%	-4	11	0%	-10%
COc1ccc(-c2c(C)nn3c(N4CCC(C(=O)NCCN(C)C)CC4)cc(C)nc23)cc1OC	-6%	?	-4	-3	85%	10µM*
NC(=O)c1ccsc1NC(=O)COC(=O)c1cnccn1	-1%	42%	.	.	18%	-11%
